Experimental data published in PubChem BioAssay AID1259313 (Sanford-Burnham Center for Chemical Genomics, 2017).
Out of some 340,000 compounds screened, about 8,500 (2.5%) were called active.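 How the source made its calls: active means melting temperature shift of at least 10% of the positive control shift, at one fixed dose; inactive means the rest.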 Many of the other results were omitted from the sample, so actives are more common in it than they were.

Each compound was assayed on Glutamate receptor ionotropic, NMDA 3A (GRIN3A) ligand-binding domain (assay: binders of NR3A ligand-binding domain, primary screen, biophysical, differential scanning fluorimetry, uHTS (AID 1259313)). Conditions: NR3A LBD differential scanning fluorimetry, at 25 µM, active compounds read high, 0% = protein alone, 100% = glycine-bound protein.

Tm shift relative to glycine control, inactive:
CN1CCN(c2ccccc2NC(=O)COc2ccc(C3CCCCC3)cc2)CC1 2.39%
COc1ccc(C(=O)NCc2nnc(SCC(=O)Nc3cccc(OC)c3)o2)cc1 -1.39%
O=C(COc1ccc2ccccc2c1)N1CCN(C(=O)c2cccs2)CC1 0.47%
CC(=O)NC(Cc1c[nH]c2ccccc12)C(=O)NCCc1ccccc1 (centres undefined) 1.08%
Cc1ccc2oc(=O)c3cnn(CC(=O)N4CCN(c5ccccn5)CC4)c3c2c1 0.6%
CC(=O)c1ccc(NC(=O)Nc2ccc([N+](=O)[O-])cc2C)cc1 7.59%
COc1ccc(-n2nc(C(=O)NCC(=O)N3CCCCCC3)c3ccccc3c2=O)cc1Cl -2.28%
CC(=O)/C(=N\Nc1ccc(Cl)cc1Cl)Sc1cccc2cccnc12 -8.55%
N/C(=N\S(=O)(=O)c1cc(C(F)(F)F)cc(C(F)(F)F)c1)c1cccs1 -1.45%
FC(F)(F)Oc1ccc(NC(=S)NCc2ccccc2)cc1 0.09%
Cc1noc(C)c1CSCC(=O)Nc1nc2ccc(Oc3ccccc3)cc2s1 0.97%
CCCCCN(C(=O)CCC(=O)OCC(=O)NC1CCC(C)CC1)c1c(N)n(CCCC)c(=O)[nH]c1=O (centres undefined) -0.6%
O=C(CCNC(=O)c1ccc(Br)cc1)Nc1cccc(S(=O)(=O)N2CCCCC2)c1 -8.95%
CCSc1nnc(SCC(=O)NNC(=O)c2ccccc2F)s1 0.44%
Cc1nn(Cc2ccc(Cl)cc2)c(Cl)c1/C=N/NC(=O)c1cccnc1 -6.33%
O=C(c1cccc(Br)c1)N1CCN(C2=NS(=O)(=O)c3ccccc32)CC1 -0.26%
COc1ccc(C(CNC(=O)c2ccc(S(=O)(=O)Nc3ccccc3C)cc2)N2CCOCC2)cc1 (centres undefined) 2.35%
O=c1c2ccccc2nc2n1C(CSc1ccc(F)cc1)CN2 (centres undefined) -3.8%
COc1ccc(CSc2nnnn2-c2ccc(C(=O)O)cc2)cc1 3.65%
CCNC(=S)Nc1ccc(OC(F)(F)F)cc1 -1.13%
CCC1CCCCN1C(=S)Nc1ccc(S(=O)(=O)Nc2ncccn2)cc1 (centres undefined) -1.92%
Cc1c(CC(=O)NCCCCCC(=O)O)c(=O)oc2cc3occ(-c4ccccc4)c3cc12 -0.98%
O=C(O)Cc1ccc(NC(=O)Nc2cccc3ccccc23)cc1 -1.31%
COCc1nc2ccccc2n1Cc1ccccc1Br -1.6%
CCCCSc1nc2c(c(=O)n1CC)SC(C)C2 (centres undefined) -2.48%
Nc1ccc(Cl)c(S(=O)(=O)Nc2ccccc2Cl)c1 -2.25%
Cc1ccc(CSCC(=O)N(C)CC(=O)Nc2cccc(F)c2)cc1 -1.41%
Cc1ccc2[nH]cc(CCNC(=O)c3ccc([N+](=O)[O-])cc3)c2c1 9.11%
CCc1ccc(NC(=O)N2CCc3ccccc3C2)cc1 -0.69%
CSc1cccc(NC(=S)N(Cc2ccccc2)Cc2ccccn2)c1 -4.28%
COc1ccc(Br)cc1/C=N/Nc1ccc(Cl)c(C(=O)O)c1 -7.4%
CCOC(=O)c1ccc(NC(=O)c2nc[nH]c2C(=O)NCc2ccccc2)cc1 -1.27%

Tm shift relative to glycine control, active:
COC(C(=O)Nc1ccc(S(=O)(=O)Nc2ccc(C)c(C)c2)cc1)c1ccccc1 (centres undefined) 16.2%
COc1cc(/C=C/C(=O)OCC(=O)Nc2cccc(Oc3ccccc3)c2)ccc1O 16.3%
O=C(Nc1nc2ccc([N+](=O)[O-])cc2s1)c1ccc(S(=O)(=O)N2CCCc3ccccc32)cc1 18.8%
O=C(NNc1c2ccccc2nc2ccccc12)c1cc2ccccc2cc1O 30.2%
CC(=O)Nc1ccc(OC(=O)COc2ccc(Br)cc2)cc1 17.5%
O=C(CN1C(=O)CC(c2ccccc2)=Nc2ccccc21)NC1CCCCC1 300%
O=C(OC12CC3CC(CC(C3)C1)C2)c1ccc(NCc2cc(O)ccc2O)cc1 33.5%
